Here are results for eight compounds from PubChem BioAssay.

Active and inactive are the calls of the source. Unless noted, the rule behind the calls is not given here.

Assay [1] deals with Wnt5a (protein binding on small-molecule microarray). Put plainly: Wnt5a binders on small-molecule microarray, primary screen, biophysical, 635/667 nm fluorescence (AID 1142).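 Note: fluorescence read at 667 nm with signal to noise per printed feature.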 To be noted: 635 nm fluorescence, higher = more signal.
Assay [2] in a line: cell viability in Huh7 cells, primary screen, cytotoxicity control for HCV replication inhibitor project, CellTiter-Glo luminescence, basal, 48 h (AID 1143).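 Note: Huh7 hepatoma cells carrying a hepatitis C replication reporter with no stimulus; test concentration not given here.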 To be noted: Huh7 HCV replicon, higher = more signal, called active from +8 up or from −8 down.
Assay [3] in a line: P. aeruginosa biofilm formation inhibitors, primary screen, PAO1 strain, BacTiter-Glo luminescence, LB-PBS (AID 1144). To be noted: 12 h, higher = more signal.
The nature of assay [4]: CREB reporter modulators without forskolin, primary screen, cell-based, PC12, CRE-LacZ reporter, unstimulated (AID 1145). To be noted: no forskolin, luminescence, 4.5 h, higher = more signal, called active from +8 up or from −8 down.
Assay [5] is described as follows: CREB reporter modulators under forskolin, primary screen, cell-based, PC12, CRE-LacZ reporter, forskolin-stimulated (AID 1146).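 Note: PC12 cells with 6xCRE LacZ reporter stimulated by forskolin 10 µM; beta-galactosidase reporter signal reflecting CREB driven transcription.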 To be noted: luminescence, 4.5 h, higher = more signal, called active from +8 up or from −8 down.
Assay [6] has as its target Streptavidin (Streptomyces avidinii) (UniProt P22629). The assay is described as follows: streptavidin binders on small-molecule microarray, primary screen, artefact control for SMM compound annotation, biophysical, 635/667 nm fluorescence (AID 1147).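 Note: signal reflects streptavidin binding to arrayed compounds as a control protein.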 To be noted: streptavidin binding, higher = more signal.
Assay [7] can be described thus: small-molecule binders of probe aInhba, primary screen, biochemical, small-molecule microarray, 635/667 nm fluorescence (AID 1148).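 Note: score merges 667nm spot fluorescence with signal-to-noise for antibody binding to printed compounds.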 To be noted: higher = more signal.
For assay [8], the target named is Torsin-1A (Homo sapiens) (UniProt O14656). Put plainly: torsin A binders from cell lysate, primary screen, small-molecule microarray, wild-type, 635/667 nm (AID 1149). To be noted: COS7 hTOR1A-WT lysate, 635 nm fluorescence, higher = more signal.
Sequence of Torsin-1A (Homo sapiens) (O14656 whole entry, looked up): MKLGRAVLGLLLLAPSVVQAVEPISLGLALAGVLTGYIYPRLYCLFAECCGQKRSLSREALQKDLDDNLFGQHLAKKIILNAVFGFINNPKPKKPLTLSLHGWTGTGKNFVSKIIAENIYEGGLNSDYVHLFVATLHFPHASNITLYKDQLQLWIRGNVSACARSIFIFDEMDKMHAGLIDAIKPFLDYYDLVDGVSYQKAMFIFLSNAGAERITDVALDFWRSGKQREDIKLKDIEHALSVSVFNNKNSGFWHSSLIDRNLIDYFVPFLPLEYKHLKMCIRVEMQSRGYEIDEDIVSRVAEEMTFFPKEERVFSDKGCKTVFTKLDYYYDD
Assay [9] has the same target. Put plainly: small-molecule binders of mutant TOR1A in lysate, primary screen, cell lysate, small-molecule microarray, COS7 lysate, 635/667 nm fluorescence (AID 1150).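 Note: score pools 667 nm emission and signal to noise measuring lysate protein binding.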 To be noted: COS7 hTOR1A mutant lysate, 635 nm fluorescence, higher = more signal.
The subject of assay [10] is Sonic hedgehog protein (Shh). The assay is described as follows: small-molecule binders of Shh protein, primary screen, biochemical, small-molecule microarray, 635/667 nm fluorescence (AID 1151).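 Note: Shh protein binding to compounds spotted on small-molecule microarray slides; score combines spot fluorescence intensity with signal-to-noise across triplicate slides.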 To be noted: small-molecule microarray binding, 635 nm fluorescence; higher = more signal.
Assay [11] in a line: E. coli DRC41 culture turbidity changes, primary screen, E. coli filamentation inducer project, strain DRC41, OD650, 48 h (AID 1152).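 Note: E. coli MC1000 strain DRC41 lacking acrAB efflux pump and sulA.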 To be noted: E. coli DRC41 (acrAB sulA), higher = more signal, called active from +8 up or from −8 down.
Assay [12] is described as follows: small-molecule binders of probe aLefty1, primary screen, biochemical, small-molecule microarray, 635/667 nm fluorescence (AID 1153).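 Note: score merges spot fluorescence with signal-to-noise ratio from the scanned slide images.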 To be noted: higher = more signal.
The nature of assay [13]: PSAC antagonists in infected red cells, primary screen, cell-based, P. falciparum Indochina, OD700, 1 h (AID 1154). To be noted: P. falciparum Indochina infected RBC osmotic lysis, higher = more signal, called active from +8 up or from −8 down.
The nature of assay [14]: PSAC antagonists in infected red cells, primary screen, cell-based, P. falciparum Indochina, OD700, 2 h (AID 1155).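 Note: lysis reports solute entry through the parasite surface anion channel PSAC; channel blockers reduce lysis of infected cells.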 To be noted: P. falciparum Indochina infected erythrocytes, osmotic lysis OD700; higher = more signal, called active from +8 up or from −8 down.
Assay [15] is described as follows: osmotic lysis modulators in infected erythrocytes, primary screen, PSAC antagonist project, cell-based, P. falciparum Indochina, OD700, 3 h (AID 1156). To be noted: higher = more signal, called active from +8 up or from −8 down.
Assay [16] can be described thus: PSAC antagonists in infected red cells, primary screen, cell-based, P. falciparum Indochina, OD700, 18 h (AID 1157). To be noted: P. falciparum Indochina infected erythrocytes, osmotic lysis OD700, 18 h; higher = more signal, called active from +8 up or from −8 down.
The nature of assay [17]: modulators of S6 phosphorylation in cells, primary screen, cell-based, A549, cytoblot, luminescence, serum-stimulated (AID 1158).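 Note: serum-stimulated A549 lung adenocarcinoma cells; signal is phosphorylated S6 detected by cytoblot immunostaining with HRP secondary.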 To be noted: A549 phospho-S6 cytoblot, 5 h, higher = more signal.
The target of assay [18] is NADPH oxidase 2 (Homo sapiens) (UniProt P04839). The assay is described as follows: NOX2-dependent H2O2 signal modulators, primary screen, NOX inhibitor project, cell-based, HEK293-NOX2, PMA-stimulated, Amplex Red fluorescence (AID 1159). Note: test concentration not given here. To be noted: 45 min, higher = more signal, called active from +8 up or from −8 down.
Sequence of NADPH oxidase 2 (Homo sapiens) (P04839 whole entry, looked up): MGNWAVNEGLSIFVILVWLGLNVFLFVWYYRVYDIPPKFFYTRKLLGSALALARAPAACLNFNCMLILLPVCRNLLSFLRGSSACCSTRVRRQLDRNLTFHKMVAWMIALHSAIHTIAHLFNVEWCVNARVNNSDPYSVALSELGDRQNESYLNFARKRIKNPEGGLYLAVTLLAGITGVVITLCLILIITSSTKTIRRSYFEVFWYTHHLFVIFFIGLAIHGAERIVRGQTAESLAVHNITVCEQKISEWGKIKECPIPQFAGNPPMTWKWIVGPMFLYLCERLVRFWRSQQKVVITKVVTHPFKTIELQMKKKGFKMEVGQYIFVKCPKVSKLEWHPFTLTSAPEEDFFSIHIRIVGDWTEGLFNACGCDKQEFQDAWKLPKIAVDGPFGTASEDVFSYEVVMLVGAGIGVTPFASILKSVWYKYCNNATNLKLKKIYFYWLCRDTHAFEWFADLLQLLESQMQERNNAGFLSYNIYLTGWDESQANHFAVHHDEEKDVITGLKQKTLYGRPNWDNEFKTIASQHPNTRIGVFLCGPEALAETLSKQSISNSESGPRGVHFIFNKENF
The target of assay [19] is NADPH oxidase 4 (Homo sapiens) (UniProt Q9NPH5). The assay is described as follows: NOX4-dependent H2O2 signal modulators, primary screen, NOX inhibitor project, cell-based, HEK293-NOX4, tetracycline-induced, Amplex Red fluorescence (AID 1160). To be noted: 45 min, higher = more signal, called active from +8 up or from −8 down.
Sequence of NADPH oxidase 4 (Homo sapiens) (Q9NPH5 whole entry, looked up): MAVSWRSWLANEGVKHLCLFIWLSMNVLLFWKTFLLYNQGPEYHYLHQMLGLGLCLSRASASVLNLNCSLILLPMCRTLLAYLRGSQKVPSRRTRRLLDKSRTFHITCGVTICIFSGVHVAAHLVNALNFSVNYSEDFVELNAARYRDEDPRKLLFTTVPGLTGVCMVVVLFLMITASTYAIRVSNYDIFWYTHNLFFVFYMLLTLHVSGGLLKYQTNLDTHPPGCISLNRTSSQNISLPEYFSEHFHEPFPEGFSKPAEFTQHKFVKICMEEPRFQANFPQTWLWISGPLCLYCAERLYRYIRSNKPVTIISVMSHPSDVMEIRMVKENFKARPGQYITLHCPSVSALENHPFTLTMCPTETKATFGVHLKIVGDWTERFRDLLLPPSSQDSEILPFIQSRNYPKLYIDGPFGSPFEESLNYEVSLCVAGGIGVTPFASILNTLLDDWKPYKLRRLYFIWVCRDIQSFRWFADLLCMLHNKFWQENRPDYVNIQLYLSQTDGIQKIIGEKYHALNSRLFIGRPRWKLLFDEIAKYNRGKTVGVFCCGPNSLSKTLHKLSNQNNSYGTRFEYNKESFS
Assay [20] deals with NADPH oxidase 5 (Homo sapiens) (UniProt Q96PH1). Put plainly: NOX5-dependent H2O2 signal modulators, primary screen, NOX inhibitor project, cell-based, HEK293-NOX5, Amplex Red fluorescence (AID 1161). To be noted: HEK293-NOX5, ionomycin, 45 min, higher = more signal.
Sequence of NADPH oxidase 5 (Homo sapiens) (Q96PH1 whole entry, looked up): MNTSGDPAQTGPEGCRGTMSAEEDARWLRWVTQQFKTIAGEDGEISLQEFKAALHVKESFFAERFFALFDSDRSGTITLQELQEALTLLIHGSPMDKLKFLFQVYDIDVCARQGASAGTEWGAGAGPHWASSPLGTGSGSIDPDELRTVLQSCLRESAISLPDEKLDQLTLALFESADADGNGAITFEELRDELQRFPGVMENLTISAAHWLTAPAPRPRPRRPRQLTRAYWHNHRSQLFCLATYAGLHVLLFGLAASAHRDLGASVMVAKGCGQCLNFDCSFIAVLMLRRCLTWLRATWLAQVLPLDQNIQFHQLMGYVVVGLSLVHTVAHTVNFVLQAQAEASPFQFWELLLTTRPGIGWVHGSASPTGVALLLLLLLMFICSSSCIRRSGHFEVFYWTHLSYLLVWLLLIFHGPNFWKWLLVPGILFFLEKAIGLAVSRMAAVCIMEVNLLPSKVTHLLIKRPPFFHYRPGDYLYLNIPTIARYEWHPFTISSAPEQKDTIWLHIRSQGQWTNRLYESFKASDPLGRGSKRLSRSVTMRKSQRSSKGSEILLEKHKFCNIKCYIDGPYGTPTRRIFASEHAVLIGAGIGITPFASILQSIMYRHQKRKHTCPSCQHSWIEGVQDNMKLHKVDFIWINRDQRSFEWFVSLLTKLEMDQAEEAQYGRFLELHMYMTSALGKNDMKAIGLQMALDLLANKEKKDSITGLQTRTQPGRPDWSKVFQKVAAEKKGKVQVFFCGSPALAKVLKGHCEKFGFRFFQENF

Sequence of Streptavidin (Streptomyces avidinii) (P22629 whole entry, looked up): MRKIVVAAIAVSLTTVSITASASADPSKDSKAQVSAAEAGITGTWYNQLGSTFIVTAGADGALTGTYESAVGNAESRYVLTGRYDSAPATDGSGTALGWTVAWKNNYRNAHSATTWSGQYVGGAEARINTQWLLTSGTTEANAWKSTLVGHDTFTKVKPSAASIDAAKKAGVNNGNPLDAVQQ

Consider `CCOC(=O)[C@H]1[C@@H]2C(=O)N3CCC[C@H]3[C@H](O[Si](C(C)C)(C(C)C)C(C)C)[C@H]2C=C2CCN(S(=O)(=O)c3ccc(C)cc3)C[C@H]21`, for which the composite z-score in [1] was 0.0328; in [6] it was 1.03; in assay [7] it was -0.0468; with Torsin-1A (Homo sapiens) [8] it was 0.353; in the assay with Torsin-1A (Homo sapiens) [9] it was 0.163; in assay [10] it was 1.58. In [12], this compound showed a composite z-score of -0.202. The z-score was -5.75 (inactive) in [2]; 0.426 (inactive) in assay [3]; 0.673 (inactive) in [4]; 0.986 (inactive) in [5]; -1.12 (inactive) in [11]; 5.55 (inactive) in assay [13]. The z-score is 1.24 (inactive) in [14]; 0.216 (inactive) in [15]; 1.02 (inactive) in assay [16]; 0.582 in assay [17]; 0.163 (inactive) in [18]; -0.264 (inactive) in assay [19]. In assay [20], this compound displayed a z-score of 1.69.

As for `COCCOC(=O)N1C(=O)[C@@]2(c3cc(C#CC4=CCCCC4)ccc31)[C@H](c1ccc(OCCO)cc1)N1[C@H](c3ccccc3)[C@H](c3ccccc3)OC(=O)[C@H]1[C@@H]2C(=O)N1CCN(c2ncccn2)CC1`, the composite z-score amounted to 0.323 in assay [1]; 0.0363 in assay [6]; 0.0649 in assay [7]; 0.767 with Torsin-1A (Homo sapiens) [8]; 0.501 with Torsin-1A (Homo sapiens) [9]; 0.772 in assay [10]. The compound further returned a composite z-score in assay [12] of 0.121. For the same compound, the z-score was -1.24 (inactive) in [2]; 1.04 (inactive) in [3]; 0.212 (inactive) in assay [4]; -0.674 (inactive) in [5]; 0.887 (inactive) in [11]; 3.35 (inactive) in assay [13]. The z-score was 1.73 (inactive) in assay [14]; -0.146 (inactive) in assay [15]; 0.799 (inactive) in [16]; 0.829 in assay [17]; 0.825 (inactive) in [18]; -0.623 (inactive) in assay [19]. This compound also returned a z-score in assay [20] of 1.03.

As to `CCOC(=O)C[C@H]1[C@H](OC(=O)c2cc3ccccc3oc2=O)[C@@H](NC(=O)c2ccc(-c3ccccc3)cc2)c2cc(OCCCO)ccc2N1C(=O)c1ccccc1`, the composite z-score is 0.624 in assay [1]; 0.509 in [6]; 0.027 in assay [7]; 1.4 in the assay with Torsin-1A (Homo sapiens) [8]; -0.0812 with Torsin-1A (Homo sapiens) [9]; 1.87 in assay [10]. The compound further displayed a composite z-score in [12] of 0.0839. The z-score is -2.84 (inactive) in assay [2]; 1.02 (inactive) in assay [3]; 5.66 (inactive) in assay [4]; -0.818 (inactive) in [5]; 1.27 (inactive) in assay [11]; 0.697 (inactive) in assay [13]. In addition, the z-score in [14] is -1.44 (inactive); in assay [15], -0.249 (inactive); in assay [16], -2.22 (inactive); in assay [17] it was 0.683; in assay [18] it was -1.47 (inactive); in assay [19], 0.178 (inactive). In addition, the z-score in assay [20] turned out to be 0.748.

Regarding `COCC1=C2[C@@H](CCc3ccccc3)OB(O)C[C@@H]2[C@@H]2C(=O)C=CC(=O)[C@@H]2C1`, the composite z-score in assay [1] came to 0.0021; in assay [6], 0.55; in [7] it was 0.0212; in the assay with Torsin-1A (Homo sapiens) [8], 0.246; with Torsin-1A (Homo sapiens) [9], 0.292; in [10] it was 0.963. The composite z-score in assay [12] was -0.0386. For the same compound, the z-score is -1.9 (inactive) in [2]; 0.353 (inactive) in assay [3]; 19.2 (active) in assay [4]; 22.8 (active) in [5]; -0.204 (inactive) in assay [11]; 2.09 (inactive) in [13]. Besides, the z-score in [14] is -0.122 (inactive); in [15], -0.623 (inactive); in assay [16] it was -0.0621 (inactive); in assay [17] it was 0.154; in assay [18] it was -0.109 (inactive); in assay [19] it was -0.383 (inactive). The compound also came in with a z-score in assay [20] of 1.01.

With `[N-]=[N+]=Nc1ccccc1C[C@]1(C(=O)N2CCOCC2)N=C(c2ccc(OCCCO)cc2)O[C@H]1c1ccccc1`, the composite z-score in [1] was 1.01; in [6], 0.65; in assay [7], -0.0279; with Torsin-1A (Homo sapiens) [8], 1.14; with Torsin-1A (Homo sapiens) [9] it was 0.272; in assay [10], 0.276. The same compound returned a composite z-score in [12] of -0.007. The z-score in assay [2] is -3.57 (inactive); in assay [3], 0.567 (inactive); in [4], 0.204 (inactive); in assay [5], -0.0807 (inactive); in [11], 1.61 (inactive); in assay [13], 20.5 (active). For the same compound, the z-score in assay [14] was 4.95 (inactive); in [15] it was 2.84 (inactive); in assay [16], 1.43 (inactive); in [17], 0.251; in assay [18], 0.265 (inactive); in assay [19] it was 0.719 (inactive). Also, the z-score in assay [20] was -1.47.

On to `O=C1C2C=CC(C(O)c3ccc(Br)cc3)N(Nc3ccccc3F)C2C(=O)N1c1ccccc1` (stereo not given), for which the composite z-score in assay [1] is -0.0758; in assay [6], 0.738; in [7], -0.204; with Torsin-1A (Homo sapiens) [8] it was -0.423; with Torsin-1A (Homo sapiens) [9], -0.0946; in assay [10], -0.481. For the same compound, the composite z-score in assay [12] is -0.192. In addition, the z-score in [2] was -2.94 (inactive); in assay [3], -1.76 (inactive); in assay [4], -1.02 (inactive); in assay [5], -0.0733 (inactive); in assay [11], 0.894 (inactive); in [13] it was 3.67 (inactive). In addition, the z-score is -0.0291 (inactive) in [14]; -0.834 (inactive) in assay [15]; -1.01 (inactive) in assay [16]; 0.79 in assay [17]; -1.35 (inactive) in [18]; -2.56 (inactive) in assay [19]. The same compound returned a z-score in assay [20] of -0.774.

Take `CCOC(=O)C[C@H]1[C@H](OC(=O)c2ccc(C(=O)c3ccccc3)cc2)[C@@H](NC(=O)Cc2ccc(OC)cc2)c2cc(OCCCO)ccc2N1C(=O)c1ccccc1`: the composite z-score in assay [1] was 0.328; in assay [6] it was 0.162; in assay [7], -0.0762; with Torsin-1A (Homo sapiens) [8], 0.0313; with Torsin-1A (Homo sapiens) [9], 0.337; in [10], 0.622. In assay [12], this compound came in with a composite z-score of -0.0762. Also, the z-score in assay [2] was -0.117 (inactive); in assay [3], -0.0806 (inactive); in [4] it was 1.47 (inactive); in assay [5], 0.926 (inactive); in assay [11] it was -0.915 (inactive); in assay [13] it was 2.41 (inactive). Besides, the z-score was -0.431 (inactive) in assay [14]; -0.937 (inactive) in assay [15]; 0.384 (inactive) in [16]; -0.408 in assay [17]; -1.25 (inactive) in assay [18]; 1.16 (inactive) in assay [19]. The compound further returned a z-score in [20] of 0.303.

In the case of `CN1C(=O)C2C=CC(C(O)C#Cc3ccccc3)N(Nc3ccccc3)C2C1=O` (stereo not given), the composite z-score was 0.399 in [1]; 1.38 in [6]; 0.153 in assay [7]; 0.663 in the assay with Torsin-1A (Homo sapiens) [8]; 0.889 with Torsin-1A (Homo sapiens) [9]; 0.592 in [10]. For the same compound, the composite z-score in [12] was found to be 0.545. In addition, the z-score in [2] was 0.254 (inactive); in assay [3], -0.141 (inactive); in assay [4], -0.515 (inactive); in assay [5] it was 0.526 (inactive); in assay [11], -0.877 (inactive); in assay [13] it was 1.07 (inactive). Moreover, the z-score in assay [14] was 0.783 (inactive); in [15] it was 0.0989 (inactive); in assay [16] it was 1.12 (inactive); in [17] it was -1.19; in [18] it was -1.22 (inactive); in [19], -4.71 (inactive). Also, in assay [20], the z-score was -1.8.
